High-throughput results deposited in PubChem by NMMLSC.
Hits are enriched below; roughly 0.4% of the tested compounds scored in any of these assays.
Rab2 wt GTP: changes GTP binding to wildtype dog Rab2A, up or down; P61105; GST-Rab2 wt beads, Bodipy-GTP binding, flow cytometry; GTP binding activity, % at 10 µM; actives 0.19% (n = 190,000);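 active = GTP binding activity at least 20 points away from 100%, either lowered or raised; inconclusive = signal likely due to the compound's own green fluorescence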;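 note: 0% = beads with excess unlabeled GTP and 100% = no-compound control corrected for plate trend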
Rac1 act GTP bind: modulators of GTP binding to human Rac1 activated mutant; P63000; GST-Rac1 activated beads, fluorescent GTP binding, flow cytometry; actives lie on both sides; 100% means binding = to untreated wells; percent activity (GTP binding), % at 10 µM; actives 0.11% (n = 190,000);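 active = GTP binding at least 20 percentage points away from the 100% baseline, in either direction, so actives lie on both sides; inconclusive = Compound likely fluorescent itself, or too few beads counted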
HRas wt GTP bind: modulators of GTP binding to human HRas wildtype. AID 759. GTP binding activity, % at 10 µM. P01112. GST-Ras wt beads, Bodipy-FL-GTP binding, flow cytometry; actives lie on both sides. actives 0.14% (n = 190,000);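 active = GTP binding activity at least 20% away from the 100% baseline, either lowered as inhibitor or raised as activator; inconclusive = flagged as likely green fluorescent, judged across all proteins in the well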;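 note: 0% = unlabeled GTP competition control and 100% = no-compound control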
Target sequence (P01112 whole entry, looked up): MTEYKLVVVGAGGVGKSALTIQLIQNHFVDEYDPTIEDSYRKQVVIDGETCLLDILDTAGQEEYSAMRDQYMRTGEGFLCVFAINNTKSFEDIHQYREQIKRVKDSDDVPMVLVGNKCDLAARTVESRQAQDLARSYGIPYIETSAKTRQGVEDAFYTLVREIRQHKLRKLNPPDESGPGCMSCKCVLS
Cdc42 wt: modulators (inhibitors or activators) of GTP binding to human Cdc42 wildtype. GST-Cdc42 beads, Bodipy-GTP binding, flow cytometry; actives lie on both sides. actives 0.2% (n = 190,000). P60953. AID 761. percent activity (GTP binding), % at 10 µM;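 active = percent activity GTP binding at least 20 points away from the 100% baseline, either down as inhibitor or up as activator; inconclusive = compound flagged as likely green fluorescent from well-wide comparison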;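 note: median bead fluorescence of bound Bodipy-FL-GTP at 100 nM; 0% = excess unlabeled GTP control and 100% = no compound control; below 100% means less GTP binding so inhibitor and above means activator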
Target sequence (P60953 whole entry, looked up): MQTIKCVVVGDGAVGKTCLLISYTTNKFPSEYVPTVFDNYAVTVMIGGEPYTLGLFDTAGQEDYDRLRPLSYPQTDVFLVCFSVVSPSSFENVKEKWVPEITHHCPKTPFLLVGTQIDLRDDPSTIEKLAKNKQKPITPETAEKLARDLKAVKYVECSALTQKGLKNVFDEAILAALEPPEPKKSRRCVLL
Rab7 wt GTP bind: modulators of GTP binding to dog Rab7 wildtype GTPase; GST-Rab7 beads, fluorescent GTP binding, flow cytometry; actives lie on both sides; untreated = 100%, excess cold GTP = 0%; GTP binding activity (percent of control), % at 10 µM; actives 0.055% (n = 190,000); AID 758;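 active = fluorescent GTP binding to Rab7 beads changed by at least 20 points from the 100% baseline, either direction, mostly lower; inconclusive = compound itself probably fluorescent, or too few beads counted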;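 note: median green fluorescence of bound Bodipy-FL-GTP per Rab7 bead population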
Rac1 wt GTP bind: alters GTP binding to wildtype human Rac1. P63000. GST-Rac1 beads, fluorescent GTP binding, flow cytometry; actives lie on both sides; 0 = cold GTP competed, 100 = untreated. GTP binding activity (% of control), % at 10 µM. actives 0.27% (n = 190,000). AID 757;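 active = GTP binding activity at least 20 points away from the 100% control level, either lower or higher; inconclusive = compound flagged as likely green fluorescent, judged across all proteins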
* hit, by the source's call; ? = inconclusive; [ ] = dose if it differs, or a comment.

SMILES | Rab2 wt GTP | Rac1 act GTP bind | HRas wt GTP bind | Cdc42 wt | Rab7 wt GTP bind | Rac1 wt GTP bind
CCOC(=O)c1cc(C(=O)OCC)c(=O)[nH]c1N1CCCC1 | 54* | 50* | 57* | 56* | 24* | 51*
COc1ccc(-c2c(C)[nH]n3c(=O)c(Cc4ccccc4)c(C)nc23)cc1 | 77* | 93 | 81 | 95 | 93 | 87
Cc1ccccc1NC(=O)c1ccc(NC(=O)C2CC(=O)OC23CCCCC3)cc1 (stereo unspecified) | 87 | 90 | 86 | 87 | 103 | 80
CC(C)(C)OC(=O)N[C@@H](Cc1ccccc1)c1nnc(S(=O)(=O)Cc2cccc(F)c2)o1 | 101 | 99 | 100 | 105 | 79* | 101
O=C(O)c1cccnc1SCc1ccccc1Cl | 118 | 121*[activator] | 116 | 122*[activator] | 115 | 131*[activator]
COc1ccc(N(CC(=O)Nc2cccc(C)c2C)S(=O)(=O)c2c(C)n[nH]c2C)cc1 | 79* | 88 | 84 | 83 | 87 | 81
COc1ccc(OC)c(/C=N/NC(=O)c2ccc(Cn3cc([N+](=O)[O-])cn3)o2)c1 | 78* | 92 | 82 | 91 | 87 | 81
FC(F)(F)c1cccc(NC(=S)NNC(=S)NCc2ccccc2)c1 | 84 | 80* | 86 | 81 | 86 | 80
COc1cc(SC#N)ccc1N=Cc1c(C)[nH]n(-c2ccc(C)c(C)c2)c1=O | 79* | 87 | 80 | 88 | 89 | 78*
CCN1C(=O)/C(=C/C=C2/Sc3ccc4ccccc4c3N2CCO)SC1=S | 84 | 83 | 78* | 78* | 81 | 75*
Cc1cccc(NCC(O)Cn2cnc3c2c(=O)n(C)c(=O)n3C)c1 (stereo unspecified) | 115 | 104 | 114 | 116 | 106 | 107
COc1cc(NC(=O)c2cccs2)c(OC)cc1NC(=O)CCC(=O)Nc1ccc2ncccc2c1 | 71* | 87 | 72* | 71* | 90 | 74*
Cc1cc(N/N=C/c2ccc(O)cc2O)nc(-c2ccccc2O)n1 | 77* | 89 | 79* | 81 | 94 | 71*
COc1cc(NC(=O)Cn2nc(C(F)(F)F)c(Br)c2C)cc([N+](=O)[O-])c1 | 97 | 98 | 95 | 97 | 96 | 100
Cc1ccc(N=Nc2c(N)[nH]n3c(=O)cc(C)nc23)cc1 | 81 | 88 | 87 | 88 | 92 | 75*
COc1ccc(-c2nnc(S/C(=C/c3ccc(Cl)cc3)C(=O)O)o2)cc1 | 75* | 73* | 83 | 74* | 85 | 81
O=S(=O)(Nc1nc2ccccc2[nH]1)c1ccc2ccccc2c1 | 93 | 90 | 93 | 94 | 92 | 95
O=C1Nc2ncccc2OC1CCO (stereo unspecified) | 104 | 103 | 103 | 104 | 102 | 109
Cc1cc(C)c2c(n1)sc1c(O)cc(=O)[nH]c12 | 103 | 102 | 100 | 104 | 100 | 107
CC(=O)c1cccc(NC(=O)COC(=O)c2n[nH]c3ccccc23)c1 | 99 | 94 | 96 | 96 | 100 | 97
COc1ccc(-c2cc(-c3ccccc3)c(C#N)c(=S)[nH]2)cc1 | 85 | 80 | 82 | 79* | 95 | 85
Cc1cc(C)c(S(=O)(=O)Cc2ccccc2)c(=O)[nH]1 | 98 | 97 | 98 | 97 | 99 | 99
COc1ccc(OCc2nc3c4cc(OC)c(OC)cc4nc(=S)n3[nH]2)cc1 | 83 | 89 | 82 | 87 | 90 | 77*
CN(Cc1ccccc1)C(=O)c1nn2cccnc2c1Cl | 100 | 95 | 100 | 100 | 110 | 98
N#C/C(=C\c1ccco1)c1nc2ccccc2s1 | 99 | 99 | 100 | 98 | 96 | 100
SMILES | Rab2 wt GTP | Rac1 act GTP bind | HRas wt GTP bind | Cdc42 wt | Rab7 wt GTP bind | Rac1 wt GTP bind
Cc1nc2nc(SCC(=O)O)nn2c(C)c1Cc1ccccc1Cl | 78* | 81 | 84 | 82 | 83 | 90
O=C(N1CCCC1)C12CCC3CC(CC(C3)C1)C2 | 105 | 103 | 105 | 106 | 100 | 108
COc1ccccc1-c1c(C)[nH]n2c(=O)c(Cc3ccccc3)c(C)nc12 | 96 | 95 | 95 | 100 | 94 | 98
CC1=NN(c2ccc(Cl)c(C(=O)O)c2)C(=O)/C1=C\c1ccc(-c2ccc(C(=O)O)cc2)o1 | 88 | 87 | 90 | 87 | 91 | 89
CCCS(=O)(=O)c1nnnn1-c1cccc(OC)c1 | 89 | 78* | 91 | 80 | 90 | 91
O=C(Cc1ccc(Nc2nc(=S)[nH]c3ccccc23)cc1)NC1CCCCC1 | 66* | 76* | 68* | 65* | 82 | 57*
CCOc1ccc(C2C(C(=O)O)CCC(=O)N2C2CCCCC2)cc1 (stereo unspecified) | 73* | 73* | 72* | 72* | 74* | 71*
CCOc1ccc2nc(SCc3ccc(CC(=O)O)cc3)c(C#N)cc2c1 | 74* | 76* | 84 | 71* | 88 | 82
COc1cccc(C2CC(c3ccccc3OC)n3ncnc3N2)c1 (stereo unspecified) | 99 | 98 | 100 | 98 | 100 | 107
Cc1cccc2cc(-c3ccccc3)c(-c3ccccc3)c[n+]12 | 99 | 98 | 100 | 99 | 98 | 105
Cc1cc(C(=O)N=Nc2c(O)n(C(C)C)c3ccccc23)n[nH]1 | 96 | 93 | 96 | 94 | 97 | 93
COc1ccc(CNc2nc3c(c(=O)n(Cc4ccc(Br)cc4)c(=O)n3C)n2C)cc1 | 87 | 79* | 90 | 83 | 92 | 80
CC(C)NS(=O)(=O)c1ccc(NC(=O)NC2CCCCC2)cc1 | 101 | 99 | 100 | 101 | 99 | 102
O=C(O)CSc1ccc2nnc(-c3cccnc3)n2n1 | 88 | 91 | 91 | 87 | 98 | 78*
COc1cc(NS(=O)(=O)c2ccc(NC(=O)/C=C/c3cccc([N+](=O)[O-])c3)cc2)ncn1 | 86 | 86 | 86 | 83 | 90 | 79*
Cc1ccccc1OCCSc1nc2ncnc(N)c2[nH]1 | 97 | 93 | 98 | 94 | 99 | 93
CC1(c2ccccc2)CC(C)(C)N2C(=O)Cc3cccc1c32 (stereo unspecified) | 93 | 94 | 95 | 96 | 100 | 93
O=C(CSc1cccc[n+]1[O-])Nc1cccc(Oc2ccccc2)c1 | 94 | 94 | 96 | 92 | 98 | 103
CCCCn1c(O)c(/C=C/C=C/C=Nc2ccccc2)sc1=S | 88 | 78* | 83 | 85 | 93 | 84
Cc1ncc(CC(=O)n2cc(C(=O)c3cc(F)ccc3O)cn2)s1 | 97 | 98 | 98 | 97 | 97 | 99
